This is an account of results in PubChem BioAssay (EPA / NIEHS).

Several values for one entry are separate records, joined by “and”; a condition that tells them apart may be missing. Identical values can stand only once. Inconclusive results are not listed. Activity calls are given as the source filed them. Rule for the calls, unless noted: active = hit-call score of the fitted dose curve at least 0.9, where 1 is the maximum; inactive = score below 0.9.

As a reminder, the AC50 is the concentration giving half of the maximal activity seen.

Read-out in assay [1]: Nuclear factor erythroid 2-related factor 2 (Homo sapiens) (UniProt Q16236)
The experiment in a line: LTEA_HepaRG_NFE2L2: Life Technologies and Expression Analysis (LTEA) Assay for Nuclear factor erythroid 2-related factor 2 (NFE2L2) Transcription Factor using HepaRG (AID 2283527).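 For outcome: TaqMan qRT-PCR transcript level normalised to ACTB GAPDH and POLR2A housekeeping genes.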 Conditions: mRNA level, 48 h; actives raise or lower the signal. The gist of the method:
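HepaRG, 48 h dosing, 8-pt half-log series from 100 uM in 0.5% DMSO, duplicates. Read-out: NFE2L2 mRNA by qRT-PCR (ACTB/GAPDH/POLR2A normalization). Bidirectional curve fit vs DMSO baseline.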

Read-out in assay [2]: succinate dehydrogenase complex iron sulfur subunit B (SDHB), SDHB (gene 6390)
The experiment in a line: LTEA_HepaRG_SDHB: Life Technologies and Expression Analysis (LTEA) Assay for succinate dehydrogenase complex iron sulfur subunit B (SDHB) using HepaRG (AID 2283528). Conditions: mRNA level, 48 h; actives raise or lower the signal. In short, it runs like this:
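Readout is SDHB transcript level by qRT-PCR, normalised to three housekeeping genes and fitted bidirectionally against 0.5% DMSO vehicle. Human HepaRG cells were treated for 48 h at up to 100 uM.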

Read-out in assay [3]: Signal transducer and activator of transcription 3 (Homo sapiens) (UniProt P40763)
Briefly: LTEA_HepaRG_STAT3: Life Technologies and Expression Analysis (LTEA) Assay for Signal transducer and activator of transcription (STAT3) using HepaRG (AID 2283529). The conditions noted are these: mRNA level, 48 h; actives raise or lower the signal. The gist of the method:
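HepaRG, 48 h exposure, 8-pt half-log series (top 100 uM), 0.5% DMSO vehicle, duplicates. Readout: STAT3 transcript by Fluidigm qRT-PCR, housekeeping-normalized; bidirectional fit vs DMSO baseline.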

Read-out in assay [4]: solute carrier (SLCO1B1), SLCO1B1 (gene 10599)
Briefly: LTEA_HepaRG_SLCO1B1: Life Technologies and Expression Analysis (LTEA) Assay for solute carrier (SLCO1B1) using HepaRG (AID 2283530). The conditions noted are these: mRNA level, 48 h; actives raise or lower the signal. In short, it runs like this: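 SLCO1B1 transcript levels were quantified by TaqMan qRT-PCR using three housekeeping genes for normalization. This followed 48 h chemical exposure (100 uM top, half-log, 8 points, 0.5% DMSO) of HepaRG liver cells, with gain or loss fitted relative to DMSO.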

Read-out in assay [5]: sulfotransferase 2A1 (SULT2A1), SULT2A1 (gene 6822)
Briefly: LTEA_HepaRG_SULT2A1: Life Technologies and Expression Analysis (LTEA) Assay for sulfotransferase 2A1 (SULT2A1) using HepaRG (AID 2283531). Conditions: mRNA level, 48 h; actives raise or lower the signal. In short, it runs like this:
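Expression change of SULT2A1, by qRT-PCR with three housekeeping-gene normalization, was scored bidirectionally versus DMSO. Cells: differentiated HepaRG, dosed in duplicate for 48 h across 8 points, highest 100 µM, half-log dilution, 0.5% DMSO.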

Read-out in assay [6]: Transforming Growth Factor (TGFA), TGFA (gene 7039)
The experiment in a line: LTEA_HepaRG_TGFA: Life Technologies and Expression Analysis (LTEA) Assay for Transforming Growth Factor (TGFA) using HepaRG (AID 2283532). Conditions: mRNA level, 48 h; actives raise or lower the signal. The gist of the method: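 qRT-PCR read-out of TGFA transcript, normalized to three housekeeping genes, fitted bidirectionally against 0.5% DMSO baseline. Human HepaRG cultures received chemicals for 48 h at eight half-log concentrations, top 100 uM.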

Read-out in assay [7]: Transforming Growth Factor (TGFB1), TGFB1 (gene 7040)
The experiment in a line: LTEA_HepaRG_TGFB1: Life Technologies and Expression Analysis (LTEA) Assay for Transforming Growth Factor (TGFB1) Transporter using HepaRG (AID 2283533). The conditions noted are these: mRNA level, 48 h; actives raise or lower the signal. The gist of the method:
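TGFB1 transcript measured by qRT-PCR with normalisation to three housekeeping genes (ACTB, GAPDH, POLR2A); human HepaRG line treated in duplicate for 48 hr with an 8-point series topping at 100 uM, 0.5% DMSO vehicle, bidirectionally fitted.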

Read-out in assay [8]: TIMP1, TIMP1 (gene 7076)
The experiment in a line: LTEA_HepaRG_TIMP1: Life Technologies and Expression Analysis (LTEA) Assay for TIMP1 using HepaRG (AID 2283534). Conditions: mRNA level, 48 h; actives raise or lower the signal. The gist of the method: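 Bidirectional change in TIMP1 transcript versus 0.5% DMSO, measured by TaqMan qRT-PCR with three housekeeping genes for normalization. HepaRG human liver cells dosed 48 h in duplicate, top concentration 100 uM with half-log dilutions.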

Read-out in assay [9]: UDP glucuronosyltransferase (UGT1A6), UGT1A6 (gene 54578)
Briefly: LTEA_HepaRG_UGT1A6: Life Technologies and Expression Analysis (LTEA) Assay for UDP glucuronosyltransferase (UGT1A6) using HepaRG (AID 2283539). The conditions noted are these: mRNA level, 48 h; actives raise or lower the signal. In short, it runs like this:
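Expression was quantified by TaqMan qRT-PCR on Fluidigm arrays with ACTB/GAPDH/POLR2A normalization and bidirectional fitting against 0.5% DMSO. HepaRG cells (~100,000/well) were treated in duplicate for 48 h at eight half-log concentrations up to 100 uM in serum-free induction medium.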

Read-out in assay [10]: X-box binding protein 1 (XBP1), XBP1 (gene 7494)
Briefly: LTEA_HepaRG_XBP1: Life Technologies and Expression Analysis (LTEA) Assay for X-box binding protein 1 (XBP1) using HepaRG (AID 2283540). Conditions: mRNA level, 48 h; actives raise or lower the signal. In short, it runs like this:
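XBP1 transcript by qRT-PCR (housekeeping-normalized: ACTB, GAPDH, POLR2A) after 48 h chemical treatment of HepaRG cells, 8-point half-log series topping at 100 uM, vehicle 0.5% DMSO. Gain and loss of signal fitted relative to DMSO.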

Assay [11] is described as follows: LTEA_HepaRG_LDH_cytotoxicity: Cytotoxicity Assessment in the Life Technologies and Expression Analysis (LTEA) Assay (AID 2283563; active = hit-call score of the fitted dose curve at least 0.9, where 1 is the maximum;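 for AC50: LDH activity released into spent culture medium as a marker of cell death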). The gist of the method:
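LDH release into culture medium read after 48 h chemical treatment of HepaRG cells. Duplicate wells, eight-point half-log series topping at 100 uM, 0.5% DMSO vehicle and baseline.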

A short description of assay [12]: ATG_XTT_Cytotoxicity: Cytotoxicity Assessment in the Attagene TRANS-FACTORIAL HepG2 Assay (AID 2283584; active = hit-call score of the fitted dose curve at least 0.9, where 1 is the maximum). In short, it runs like this: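 Viability endpoint from XTT after 24 h chemical exposure of reporter-transfected human HepG2 liver cells; signal loss fitted relative to DMSO negative control.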
Assay [13] in a line: TOX21_p53_BLA_p3_viability: Viability Assessment in the Tox21 HCT-116 p53 Agonism Beta-lactamase Assay, Phase 3 (AID 2283593; active = hit-call score of the fitted dose curve at least 0.9, where 1 is the maximum;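 note: cells exposed to compound for 16 h before reading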). In short, it runs like this:
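HCT116 cells, 4000/well, dosed 5 h after plating by pin transfer (217-fold dilution from DMSO stock) and incubated 16 h at 37C, 5% CO2. Viability read as ATP luminescence with CellTiter-Glo after 30 min at room temperature.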

Assay [14] is described as follows: TOX21_p53_BLA_p4_viability: Viability Assessment in the Tox21 HCT-116 p53 Agonism Beta-lactamase Assay, Phase 4 (AID 2283597; active = hit-call score of the fitted dose curve at least 0.9, where 1 is the maximum;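 note: hits lower the luminescence signal meaning cytotoxicity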). The gist of the method:
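Cytotoxicity as reduced cellular ATP (CellTiter-Glo luminescence, 30 min room temperature), measured in the same wells following the CCF4 FRET p53 reading. Human HCT-116 cells received compounds in DMSO (217-fold dilution) for 16 h.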

The nature of assay [15]: TOX21_p53_BLA_p5_viability: Viability Assessment in the Tox21 HCT-116 p53 Agonism Beta-lactamase Assay, Phase 5 (AID 2283600; active = hit-call score of the fitted dose curve at least 0.9, where 1 is the maximum). In short, it runs like this:
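Viability came from CellTiter-Glo ATP luminescence, read after 30 min at room temperature. Before this, HCT-116 p53-bla cells (4000/well) had 16 hours of compound exposure at 37C, with DMSO stocks diluted 217-fold on transfer.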

Read-out in assay [16]: Cellular tumor antigen p53 (Homo sapiens) (UniProt P04637)
The experiment in a line: LTEA_HepaRG_TP53: Life Technologies and Expression Analysis (LTEA) Assay for Tumor Protein P53 (TP53) using HepaRG (AID 2283537). The conditions noted are these: mRNA level, 48 h; actives raise or lower the signal. In short, it runs like this:
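Read-out is TP53 transcript level by microfluidic qRT-PCR, normalised to three housekeeping genes and fitted bidirectionally against DMSO. Human HepaRG cells received compounds for 48 h, highest concentration 100 uM.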

The target of assay [17] is Cellular tumor antigen p53 (Homo sapiens) (UniProt P04637). The experiment in a line: TOX21_p53_BLA_p3_ratio: Tox21 HCT-116 p53 Agonism Beta-lactamase Assay, Ratio, Phase 3 (AID 2283596; active = hit-call score of the fitted dose curve at least 0.9, where 1 is the maximum). In short, it runs like this: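 Cells were seeded at 4000/well, rested 5 h at 37C, then dosed with DMSO compound solutions (217-fold dilution) for 16 h. CCF4-AM substrate was loaded for 2 h at room temperature, and the 460/530 nm emission ratio was fitted for gain of signal versus DMSO.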
Sequence of Cellular tumor antigen p53 (Homo sapiens) (P04637 whole entry, looked up): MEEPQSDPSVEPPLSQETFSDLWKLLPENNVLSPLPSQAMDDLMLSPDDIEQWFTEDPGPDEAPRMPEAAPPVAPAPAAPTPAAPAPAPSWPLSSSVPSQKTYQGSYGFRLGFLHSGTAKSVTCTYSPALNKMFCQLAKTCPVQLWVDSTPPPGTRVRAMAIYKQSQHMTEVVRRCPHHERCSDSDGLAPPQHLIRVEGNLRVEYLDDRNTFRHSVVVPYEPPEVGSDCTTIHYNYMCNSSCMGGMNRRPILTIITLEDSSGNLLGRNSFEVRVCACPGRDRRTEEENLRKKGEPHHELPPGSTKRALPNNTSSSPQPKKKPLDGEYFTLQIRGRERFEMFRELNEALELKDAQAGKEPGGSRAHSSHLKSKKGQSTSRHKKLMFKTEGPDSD

Assay [18] has the same target. The experiment in a line: TOX21_p53_BLA_p5_ratio: Tox21 HCT-116 p53 Agonism Beta-lactamase Assay, Ratio, Phase 5 (AID 2283599; active = hit-call score of the fitted dose curve at least 0.9, where 1 is the maximum). The gist of the method:
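HCT-116 p53-bla cells (4000/well) plated 5 h, dosed with compound (217-fold DMSO dilution) for 16 h at 37 C; CCF4-AM substrate 2 h at room temperature. Activity is the 460/530 nm emission ratio (405 nm excitation), fitted in gain-of-signal direction versus DMSO.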

Sequence of Signal transducer and activator of transcription 3 (Homo sapiens) (P40763 whole entry, looked up): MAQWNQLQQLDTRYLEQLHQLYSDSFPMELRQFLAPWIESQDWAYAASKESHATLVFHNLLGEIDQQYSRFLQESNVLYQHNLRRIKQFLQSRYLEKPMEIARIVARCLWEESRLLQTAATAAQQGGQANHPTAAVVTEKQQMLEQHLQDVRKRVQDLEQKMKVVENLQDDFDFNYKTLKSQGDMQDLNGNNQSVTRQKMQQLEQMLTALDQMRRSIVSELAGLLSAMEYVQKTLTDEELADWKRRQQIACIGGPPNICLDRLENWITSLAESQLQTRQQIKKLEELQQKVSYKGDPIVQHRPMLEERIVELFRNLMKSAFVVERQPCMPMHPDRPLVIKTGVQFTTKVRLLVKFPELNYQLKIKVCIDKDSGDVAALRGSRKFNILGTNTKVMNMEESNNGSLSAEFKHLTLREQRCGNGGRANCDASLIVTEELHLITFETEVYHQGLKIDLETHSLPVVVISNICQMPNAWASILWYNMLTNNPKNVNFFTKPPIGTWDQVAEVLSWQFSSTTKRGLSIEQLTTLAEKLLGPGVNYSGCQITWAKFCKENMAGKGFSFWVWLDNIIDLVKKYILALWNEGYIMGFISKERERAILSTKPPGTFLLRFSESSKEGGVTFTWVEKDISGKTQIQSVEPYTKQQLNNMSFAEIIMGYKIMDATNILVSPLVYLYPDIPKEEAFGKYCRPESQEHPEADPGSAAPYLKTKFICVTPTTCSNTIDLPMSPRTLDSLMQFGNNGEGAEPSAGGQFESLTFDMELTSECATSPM
Sequence of Nuclear factor erythroid 2-related factor 2 (Homo sapiens) (Q16236 whole entry, looked up): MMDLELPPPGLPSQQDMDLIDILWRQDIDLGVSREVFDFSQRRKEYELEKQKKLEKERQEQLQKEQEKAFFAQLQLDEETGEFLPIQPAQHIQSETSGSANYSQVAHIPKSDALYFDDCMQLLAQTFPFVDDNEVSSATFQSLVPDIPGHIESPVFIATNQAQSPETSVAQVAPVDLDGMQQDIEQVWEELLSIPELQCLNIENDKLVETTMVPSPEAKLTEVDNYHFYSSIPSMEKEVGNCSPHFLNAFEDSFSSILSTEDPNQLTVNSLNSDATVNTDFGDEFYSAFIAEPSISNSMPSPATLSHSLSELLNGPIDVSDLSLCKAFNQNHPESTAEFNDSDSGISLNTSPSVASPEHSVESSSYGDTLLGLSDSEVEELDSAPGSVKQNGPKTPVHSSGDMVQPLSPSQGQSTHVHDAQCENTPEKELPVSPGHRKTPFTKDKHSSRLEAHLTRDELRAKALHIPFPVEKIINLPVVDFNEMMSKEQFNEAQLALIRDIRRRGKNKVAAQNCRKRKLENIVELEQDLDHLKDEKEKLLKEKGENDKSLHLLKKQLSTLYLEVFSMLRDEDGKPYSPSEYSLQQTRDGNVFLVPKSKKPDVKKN

Take `CCCCCCCCCCCCCCC`: the compound was classed as inactive in assay [1], in assay [2], in assay [3], in [4], in [5] and in assay [6]. The compound was called inactive in assay [7], in [8], in [9], in assay [10], in [11] and in [12].
For the compound `Cc1[nH]nc2c1N=C(c1ccccc1Cl)c1cc([N+](=O)[O-])ccc1N2`, the concentration at half-maximal activity (AC50) is 85.1 µM (active) in assay [1]; 0.449 µM (active) in assay [2]; 3.77 µM (active) in [3]; 7.93 µM (active) in assay [4]; 28.3 µM (active) in [5]; 50 µM (active) in assay [6]. In addition, the AC50 in [7] is 1.74 µM (active); in [8] it was 2.38 µM (active); in assay [9], 86.8 µM (active); in assay [10] it was 3.64 µM (active); in assay [11], 61.4 µM (active). Further, in assay [12], the compound was classed as inactive.
In the case of `CCOC(=O)c1nc(C(Cl)(Cl)Cl)n(-c2ccc(Cl)cc2Cl)n1`, the compound was classed as inactive in assay [12].
As for `CC(=O)Nc1ccc(O)cc1`, the compound was called inactive in assay [2], in assay [3], in assay [4], in assay [5], in assay [6] and in assay [7]. The outcome in assay [8], in assay [9], in assay [10], in [11] and in [12] was inactive.
For the compound `O=S(=O)(c1ccc(OCc2ccccc2)cc1)c1ccccc1O`, the result in assay [12] was inactive.
For the compound `COc1cccc(O)c1`, the call in assay [12] was inactive.
Still for that read-out and setting: with `C=CC(=O)OCCN(CC)CC` the entry was “inactive”.
Take `N=C(N)c1ccc(OCCCCCOc2ccc(C(=N)N)cc2)cc1`: the concentration at half-maximal activity (AC50) is 10.1 µM (active) in assay [1]; 56.2 µM (active) in assay [2]; 29 µM (active) in assay [3]; 3.57 µM (active) in assay [4]; 12.6 µM (active) in [5]; 11 µM (active) in assay [6]. Also, the AC50 was 69.8 µM (active) in assay [7]; 43.8 µM (active) in [8]; 37.8 µM (active) in [9]; 28.5 µM (active) in assay [10]; 12 µM (active) in [11]. For the same compound, the outcome in assay [12] was inactive.
On to `CC1CCC(C(=O)O)CC1` (stereo not given), for which the call in assay [12] was inactive.
Still for that read-out and setting: with `CCc1cccc(CC)c1NC(=O)C(=O)O` the entry was “inactive”; with `CCO[Si](CCC1CCC2OC2C1)(OCC)OCC` (stereo not given), “inactive”; with `CC(C)[C@@H]1CC[C@@H](C)C[C@H]1O`, “inactive”.
As for `CN(C)CCOC(c1ccccc1)c1ccccc1`, the result in assay [2], in assay [3], in assay [4], in [5], in assay [6] and in [7] was inactive. Also, the compound was called inactive in assay [8], in assay [9], in assay [10], in [11], in [12] and in assay [13]. In addition, the call in assay [14] and in assay [15] was inactive.
Turning to `CCCCc1oc2ccccc2c1C(=O)c1cc(I)c(OCCN(CC)CC)c(I)c1`, the result in assay [2], in assay [3], in assay [7], in [8], in assay [10] and in assay [12] was inactive. Moreover, the outcome in [17], in assay [18] and in assay [15] was inactive. Also, the half-maximal activity concentration (AC50) in [4] is 67.7 µM (active); in assay [5], 70.5 µM (active); in assay [6], 55.3 µM (active); in assay [16] it was 66.8 µM (active); in assay [9], 55.5 µM (active); in assay [11] it was 57 µM (active). For the same compound, the AC50 in assay [14] was 31.3 µM (active) and 50.9 µM (active) and 23 µM (active).
